# Only some compounds are listed: those with a hit (about 1.1% of all), similar ones and a draw of the others.
# PfHsp40 yeast: restores yeast growth despite PfHsp40 toxicity; AID 504582; actives 0.68% (n = 340,000); growth rescue, % at 12.5 µM; S. cerevisiae expressing PfHsp40, growth rescue, ATP luminescence; in the data active means growth rescue above about 28%, passing the limit was not always enough;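 further: yeast W303a lacking pdr1 and pdr3 grown in galactose medium; growth measured after three days at 30 °C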
# SARS 3CLpro inh-1: SARS-CoV 3CLpro protease inhibition; recombinant SARS-CoV 3CLpro, quenched FRET peptide cleavage; inhibition, % at 6 µM; actives 0.14% (n = 290,000); in the data active means inhibition above about 12%
# BioA inh: inhibitors of Mycobacterium tuberculosis BioA enzyme | purified M. tuberculosis BioA enzyme, plate reader | inhibition, % at 9.99 µM | actives 0.096% (n = 360,000) | AID 602481; in the data active means inhibition above about 40%
# MazF activator: MazEF (E. coli) toxin RNase activation | P0AE70 | FAM/BHQ RNA-DNA oligo cleavage fluorescence, 5 h | activation, % at 20 µM | actives 0.32% (n = 350,000); in the data active means activation above about 50%
# Target sequence (P0AE70 whole entry, looked up): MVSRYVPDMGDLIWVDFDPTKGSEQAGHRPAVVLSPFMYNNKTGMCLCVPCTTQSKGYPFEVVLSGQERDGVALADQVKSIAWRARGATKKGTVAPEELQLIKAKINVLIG
# Y pestis TopoI: inhibitors of Yersinia pestis topoisomerase I; Y. pestis Topo-I cleavage product accumulation, plate reader; activity, % at 10 µM; actives 0.064% (n = 360,000); in the data active means activity above about 50%, passing the limit was not always enough
# BJeLR lethal: kills HRASV12-expressing BJeLR cells | inhibition, % (test concentration not listed) | AID 1554 | actives 0.17% (n = 300,000) | BJeLR (HRASV12) viability, CellTiter-Glo ATP luminescence, 48 h; in the data active means inhibition above about 50%
# SARS 3CLpro inh-2: SARS 3CLpro inhibition, confirmation assay. shares compounds with SARS 3CLpro inh-1. QFRET protease activity assay. inhibition, % at 6 µM. actives 36% (n = 380); in the data active means inhibition above about 13%
# Hits are given with their value; 0 = inactive; - = no result given.
SMILES,PfHsp40 yeast,SARS 3CLpro inh-1,BioA inh,MazF activator,Y pestis TopoI,BJeLR lethal,SARS 3CLpro inh-2
O=C(COc1ccc(S(=O)(=O)N2CCCCC2)cc1)Nc1ccccc1F,0,12,0,0,0,0,0
CN(C)CC(=O)Nc1ccc2c(c1)[C@H]1C[C@H](CC(=O)N3CCOCC3)O[C@H](CO)[C@H]1O2,-,-,0,-,-,-,-
CC(C)(C)C(=O)/C(=C/c1ccc(Cl)cc1)n1cncn1,0,0,0,0,0,0,-
O=C1NC(=O)N(c2ccccc2F)C(=O)/C1=C/c1cn(CC(=O)N2CCOCC2)c2ccccc12,-,18,-,0,-,0,18
CC(C)NC(=O)CN1CCN(c2ncccn2)CC1,0,12,0,0,0,0,0
CC(=O)c1c(N2CCOCC2)nc2ccc(Br)cc2c1-c1ccccc1,0,0,0,0,0,0,-
COC(=O)[C@H]1[C@H](CO)[C@H]2Cn3c(ccc(-c4ccccc4OC)c3=O)[C@H]2N1C(=O)c1cccnc1,-,-,0,-,-,-,-
C[C@@H]1CN([C@@H](C)CO)C(=O)Cc2cc(N(C)C)ccc2O[C@@H]1CN(C)C(=O)Nc1ccc(C(F)(F)F)cc1,-,-,0,-,-,-,-
CC1CCN(c2ccc3nnc(CCC(=O)NCCCOC(C)C)n3n2)CC1,0,16,0,0,0,0,0
O=C(c1c(Cl)nc2sccn12)N1CCN(c2cccc(Cl)c2)CC1,0,44,0,0,0,0,0
O=C(CN1C(=O)NC2(CCCCCC2)C1=O)Nc1ccc(Cl)cc1Cl,0,-,0,0,0,-,-
Cc1cc(C)c(N(C(=O)Cn2nnc3ccccc32)C(C(=O)NC(C)(C)C)c2ccsc2)c(C)c1 (stereo not drawn),0,43,-,0,0,0,69
CC(C)NC(=O)N(C)C[C@H]1OCCCC[C@H](C)Oc2ccc(NC(=O)c3ccccc3)cc2C(=O)N([C@H](C)CO)C[C@H]1C,-,-,0,-,-,-,-
O=C(NCC[C@@H]1CC[C@H](NC(=O)C2CCCCC2)[C@H](CO)O1)c1cnccn1,-,-,0,-,-,-,-
CCCNC(=O)C[C@H]1CC[C@H]2[C@@H](COC[C@H](O)CN2C(=O)Nc2ccccc2OC)O1,-,-,0,-,-,-,-
COc1ccc(N2CCN(C(=O)c3cc(=O)[nH]c4ccccc34)CC2)cc1,0,27,-,0,0,0,27
Cc1cccc(Oc2cc([N+](=O)[O-])cc3c2C(=O)Nc2ccccc2O3)c1,0,0,-,0,0,0,-
O=C(Nc1nc(-c2ccccc2)cs1)c1cccc([N+](=O)[O-])c1C(=O)O,0,16,0,0,0,0,28
Cc1ccc(C2CC(c3cccs3)=NN2C(=O)CCl)cc1 (stereo not drawn),0,55,0,0,0,63,70
O=S(=O)(c1cccc(NC(=S)N2CCN(c3ccccc3)CC2)c1)C(F)F,0,13,-,0,0,0,0
O=C(Nn1cnc2ccccc2c1=O)c1ccc(Br)cc1,0,14,0,0,0,0,0
CCCc1c(C(=O)N/N=C/c2c(OC)ccc3ccccc23)nnn1-c1nonc1N,0,14,0,0,0,0,0
C[C@@H]1CN([C@H](C)CO)C(=O)c2cc(C#Cc3ccccc3)cnc2O[C@H]1CN(C)S(=O)(=O)c1ccccc1F,-,-,0,-,-,-,-
COCCNC(=O)C(c1cccc(OC)c1)N(Cc1cccs1)C(=O)Cn1nnc2ccccc21 (stereo not drawn),0,32,0,0,0,0,35
C[C@@H]1CN([C@H](C)CO)C(=O)c2cccc(N(C)C)c2O[C@H]1CN(C)S(=O)(=O)c1ccc(F)cc1,-,-,0,-,-,-,-
SMILES,PfHsp40 yeast,SARS 3CLpro inh-1,BioA inh,MazF activator,Y pestis TopoI,BJeLR lethal,SARS 3CLpro inh-2
O=C1C(C2=NC(c3ccccn3)C3C(=O)N(c4ccccc4)C(=O)C23)=C(O)c2ccccc21 (stereo not drawn),0,80,-,0,0,0,0
C/C(Cn1nnc([N+](=O)[O-])n1)=N\NC(=O)c1ccc(Cl)c(Cl)c1,0,14,-,0,0,0,0
CC(C)NC(=O)N(C)C[C@H]1OCCCC[C@@H](C)Oc2ccc(N(C)C)cc2C(=O)N([C@H](C)CO)C[C@H]1C,-,-,0,-,-,-,-
O=C(c1cc(=O)[nH]c2ccccc12)N1CCN(c2cccc(C(F)(F)F)c2)CC1,0,46,-,0,0,0,44
CCC(=O)N(C)C[C@H]1Oc2ncc(-c3ccc(C)cc3)cc2C(=O)N([C@@H](C)CO)C[C@H]1C,-,-,0,-,-,-,-
O=C(O)c1ccc(N2N=C(c3ccccc3)CC2c2ccccc2)cc1 (stereo not drawn),0,13,0,0,0,0,0
Cc1csc(NC(=O)c2cccc([N+](=O)[O-])c2C(=O)O)n1,0,0,0,0,0,0,-
Cc1ccnc2c1ccc1cccnc12,0,-,0,0,0,-,-
CC(C)(C)OC(=O)CNC(=O)c1[nH]cnc1C(=O)NC(c1ccccc1)c1ccccc1,0,13,0,0,0,0,0
COc1cc(OC)c(C2=Nc3ccc(Br)cc3C(c3ccccc3)N2CC(=O)NN)cc1OC (stereo not drawn),0,12,-,0,0,0,0
CCN(CC)c1ccc(/C=N/NC(=O)c2nnn(-c3nonc3N)c2C(C)C)c(O)c1,0,14,0,0,0,88,0
COc1ccc(N=Nc2[nH]c3ccc(C)cc3c2O)cc1,0,0,-,0,0,0,-
CCCN1C[C@@H](C)[C@H](OC)CN(C)C(=O)c2cc(NS(=O)(=O)c3cn(C)cn3)ccc2OC[C@@H]1C,-,-,0,-,-,-,-
COC(=O)c1c(C)cc(O)c(C=O)c1O,0,-,0,0,0,0,-
O=C(Nc1ccc(F)cc1)N[C@H]1C=C[C@H](CC(=O)N2CCOCC2)O[C@H]1CO,-,-,0,-,-,-,-
CC(=O)Nc1ccc(N(C(=O)Cn2nnc3ccccc32)C(C(=O)NC2CCCC2)c2ccc(O)c(O)c2)cc1 (stereo not drawn),-,20,-,0,0,0,25
Cc1ccc(O)c(Nc2ncnc3ccccc23)c1,0,13,0,0,0,0,0
O=C(NC(NC(=S)Nc1cccc(Cl)c1)C(Cl)(Cl)Cl)OCc1ccccc1 (stereo not drawn),0,13,0,84,0,0,0
S=C(NCc1ccccc1)Nc1ccc(Cl)cc1,0,0,-,0,0,0,-
COc1ccc(C(=O)CSc2nnc(CNc3ccc(C)cc3C)n2Cc2ccco2)cc1,0,0,0,0,0,0,-
CC(C)C(=O)Nc1ccc(C(=O)Nc2ccc(S(=O)(=O)N3CCOCC3)cc2)cc1,0,0,0,0,0,0,-
O=C(CC1CC1)N[C@H]1CC[C@@H](CCNS(=O)(=O)c2ccc(F)cc2)O[C@@H]1CO,-,-,0,-,-,-,-
